Screening data: PubChem BioAssay, National Center for Advancing Translational Sciences (NCATS)
KB-3-1 cytotox = kills parental KB-3-1 adenocarcinoma cells. Potency, µM (series often up to 46.1 µM), most hits filed as cytotoxic. 400,000 tested, 1.4% active. AID 1347075. KB-3-1 viability, CellTiter-Glo ATP luminescence, 72 h; further: nearly all actives have a fitted effect of over 60% in size
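Parental KB-3-1 adenocarcinoma cells in phenol-red-free DMEM with 10% FBS were pin-treated with compounds at several concentrations, incubated 72 h at 37 °C, and viability read by CellTiter-Glo luminescence; concentration-effect curves were fitted after normalization.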
HT1080 IDH1KD tx = kills HT-1080 cells with IDH1 knockdown; HT-1080 IDH1 knockdown viability, ATP luminescence, 48 h; Potency, µM (top dose mostly 46.1 µM), hits mostly cytotoxic; 360,000 tested, 2% active
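Knockdown cells (IDH1KD HT-1080) received compounds 2 h after plating at 750 cells/well and were kept 48 h at 37 °C in 5% FBS RPMI. A CellTiter-Glo luminescence read gave % activity for curve fitting.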
TDP1 cell noCPT = qHTS for Inhibitors of human tyrosyl-DNA phosphodiesterase 1 (TDP1): qHTS in cells in absence of CPT; DT40 Tdp1-/- hTDP1 cells, no CPT, ATP luminescence, 48 h; Potency, µM (doses to about 46.2 µM), hits mostly inhibitors; 420,000 tested, 15% active; AID 686978, 2013; further: nearly all actives have a fitted effect of over 55% in size
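A cellular qHTS used chicken DT40 cells lacking endogenous Tdp1 but carrying stably transfected human TDP1. Compounds were applied without camptothecin, and cell growth kinetics were judged by ATP-dependent luminescence after ≥48 hr.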
HT1080-NT tox = kills 2HG-producing HT-1080-NT fibrosarcoma cells. Potency, µM (doses to about 46.1 µM), usual class: cytotoxic. HT-1080-NT fibrosarcoma viability, CellTiter-Glo ATP luminescence, 48 h. 360,000 tested, 1.6% active. AID 686970;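 further: NT is the 2HG producing partner of a matched IDH1 knockdown line; nearly all actives have a fitted effect of over 55% in size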
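Fibrosarcoma NT cells, 750 per well in 5% FBS RPMI, were exposed to compound for 48 hours. Viability: CellTiter-Glo luminescence.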
TDP1 cell CPT = growth inhibition of DT40 Tdp1-/-;hTDP1 cells with camptothecin (screen for TDP1 inhibitors) | AID 686979 | 420,000 tested, 12% active | Potency, µM (series often up to 46.2 µM), actives largely listed as inhibitors | chicken DT40 Tdp1-/-;hTDP1 cells + 20 nM CPT, ATP luminescence, 48 h; further: nearly all actives have a fitted effect of over 55% in size
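Chicken DT40 Tdp1-/- cells stably complemented with human TDP1 were seeded at 400 cells/well in medium containing 20 nM camptothecin, exposed to pin-transferred compounds, and grown at 37 °C for at least 48 hr. Viability was read as ATP luminescence.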
KB-V1 cytotox = KB-V1 MDR subline cytotoxicity. AID 1347076. KB-V1 MDR cells viability, CellTiter-Glo, 72 h. 400,000 tested, 3.4% active. Potency, µM (top dose mostly 46.1 µM), usual class: cytotoxic; further: nearly all actives have a fitted effect of over 60% in size
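Potencies derive from concentration-effect curves fitted to normalized luminescence (CellTiter-Glo) of KB-V1 cells treated for 72 h at 37 degrees C in phenol-red-free DMEM containing 10% FBS.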
Numbers stand for hits; – = inactive; ? = inconclusive; · = no result shown; [ ] = remark or other dose. Sampled rows, rich in hits. Any-hit rate of the full collection: about 19%. The call rests on the fitted dose curve; in most records, active means well fitted curve in the direction sought with a large enough effect; inconclusive means small, poorly fitted or top-dose-only effect, or another doubt; inactive means no such curve, though single readings can be large; an effect the other way counts as inactive or inconclusive.

SMILES	KB-3-1 cytotox	HT1080 IDH1KD tx	TDP1 cell noCPT	HT1080-NT tox	TDP1 cell CPT	KB-V1 cytotox
O=C(CC1N=C2c3ccccc3N=C(SCc3ccccc3F)N2C1=O)NCc1ccc2c(c1)OCO2 (stereo not given)	–	·	?	·	18µM	–
COc1ccc(-n2nc(C(=O)NCC(=O)N3CCC(C)CC3)c3ccccc3c2=O)cc1	–	–	?	–	–	–
Cc1cc(C)cc(NC(=O)CCn2c(=O)c3cccn3c3ccccc32)c1	9.2µM	?	8.2µM	–	5.8µM	?
O=C1[C@H]2[C@@H](c3ccccc3)N[C@]3(CCCN(Cc4ccc(F)cc4)C3=O)[C@H]2C(=O)N1Cc1ccccc1	–	–	16µM	–	?	–
C=CC(=O)N1CCCC(Nc2nc(Nc3ccc(N(C)C(=O)CC)cc3C)nc3nc[nH]c23)C1 (stereo not given)	–	–	–	–	–	–
CCOc1ccc2nc(N3CCCC(C(=O)NCc4ccc(C)cc4)C3)sc2c1 (stereo not given)	–	·	?	·	?	–
COc1ccc(-c2noc(Cn3cc(S(=O)(=O)N4CCCC4)ccc3=O)n2)cc1	–	–	–	–	–	5.8µM
CCC(=O)N1c2ccccc2C(N(C(=O)CC)c2ccccc2)CC1C (stereo not given)	–	–	9.2µM	–	?	?
Cc1ncc2c(c1CNC(=O)c1ccc3c(c1)OCO3)CCN(C(=O)c1csc3c1CCCC3)C2	·	·	–	·	–[9.04 µM]	·
CCc1ccc(S(=O)(=O)c2nnn3c2nc(N2CCOCC2)c2ccccc23)cc1	–	–	–	–	?	–
O=C(c1cc(F)ccc1F)C1CCCN(C(=O)CCc2cnccn2)C1 (stereo not given)	?	–	–	–	–	–
CC(NS(=O)(=O)c1ccc(Cl)cc1)C(=O)N1CCOCC1 (stereo not given)	–	–	–	–	–	–
CC1=C(C(=O)N2CCCCCC2)CC(CC(=O)NCCCCc2ccccc2)C(=O)N1CCC1=CCCCC1 (stereo not given)	?	?	18.4µM	?	23.1µM	16.4µM
O=c1cc(O)c(-c2ccc(Cl)cc2)c(Cl)[nH]1	–	–	–	–	–	–
Cc1cc(C)c(NC(=O)C(=O)NCC(c2cccnc2)N2CCN(c3ccccc3F)CC2)c(C)c1 (stereo not given)	–	·	14.6µM	·	14.6µM	–
N#CC(=Cc1ccncc1)c1ccccc1	?	–	–	–	–	13µM
NC(=S)Nc1cccc(F)c1	–	–	–	–	–	–
Cc1cc(C)n(-c2nc3sc4c(c3c3nnc(SCC(N)=O)n23)CC(C)(C)OC4)n1	–	–	–	–	–	–
CCCCCCCCNCCS(=O)(=O)NCc1ccccc1	?	–	16µM	–	?	–
CCOC(=O)c1c(-c2ccccc2)csc1NC(=O)c1nc(SCC)ncc1Cl	–	·	?	·	–	–
COc1ccc(NC(=S)NNS(=O)(=O)c2ccc3ccccc3c2)c(OC)c1	–	–	?	–	–	–
CSc1cccc(NC(=O)c2cnn(-c3ccc(F)cc3)c2-n2cccc2)c1	–	·	·	·	·	?
O=C(CCN1C(=O)C2CCCCC2C1=O)Nc1nc(-c2ccc(F)c(F)c2)cs1 (stereo not given)	–	–	18µM	–	?	–
COC(=O)c1ccc(NC(=O)c2nc(S(=O)(=O)Cc3cccc(C)c3)ncc2Cl)cc1	15µM	21µM	0.52µM	12µM	0.58µM	9.2µM
CCOc1ccc2[nH]c(=O)c(CN(CCc3ccccc3)C(=O)N3CCOCC3)cc2c1	–	–	?	–	?	14.6µM
SMILES	KB-3-1 cytotox	HT1080 IDH1KD tx	TDP1 cell noCPT	HT1080-NT tox	TDP1 cell CPT	KB-V1 cytotox
Cc1ccc(Cn2cc(C(=O)c3ccc4c(c3)OCO4)c(=O)c3cc(C)ccc32)cc1	–	·	23.1µM	·	?	–
CCc1c(C)c2ccc(O)c(CN3CCN(c4ccccc4)CC3)c2oc1=O	·	·	20.6µM	·	14.6µM	·
COc1cccc(C(C)(O)c2nc(-c3cc4ccccc4o3)cs2)c1 (stereo not given)	–	?	23.1µM	?	16.4µM	?
CCOc1ccc2nc(NCCNC(=O)c3cc(OC)c(OC)c(OC)c3)c(C#N)cc2c1	–	–	?	–	–	–
COc1ccc(CNC(=O)CN2C(=O)NC(C)(c3cccc(Br)c3)C2=O)cc1 (stereo not given)	–	–	–	–	–	–
O=C1CC(c2nc3ccccc3n2CCC2CCCCC2)CN1c1ccccc1Cl (stereo not given)	–	·	?	·	–	?
CC(C)(C)C(=O)Nc1ccc(C(=O)N/N=C/c2ccccc2OC(=O)c2ccc(Cl)cc2)cc1	–	?	4.6µM	–	5.2µM	–
CCS(=O)(=O)N1Cc2ccccc2CC1C(=O)Nc1nc2ccc(C)cc2s1 (stereo not given)	?	–	?	?	?	7.3µM
Cc1cccc(C(=O)OC(C)C(=O)N2CCc3ccccc3C2)c1C (stereo not given)	–	–	–	–	–	18µM
Fc1ccc2c(c1)C(c1ccncc1)=NNC(c1cccnc1)=N2	–	–	–	–	–	–
Cc1ccc(CNC(=O)COC(=O)CCC(=O)c2cccs2)cc1	–	–	–	–	–	–
CC(=O)NCCNC(=O)c1ccc(Sc2ccccc2)c([N+](=O)[O-])c1	–	–	–	–	–	–
COc1ccc(OC)c(CNC(=O)C2CCC(=O)N(CCCN3CCCC3=O)C2)c1 (stereo not given)	·	–	–	–	?	·
O=C1/C(=C/c2ccccc2)SC(=S)N1CC(=O)N1CCCCC1c1cccnc1 (stereo not given)	–	–	16.4µM	–	14.6µM	–
Cc1ccc(/C=C2/SC(=O)N(CC(=O)N3CCOCC3)C2=O)s1	–	–	?	–	–	21µM
Cc1cccc(NC(=O)c2n[nH]c([N+](=O)[O-])c2Br)c1C	?	26µM	?	?	–	?
O=C1CCCCN1CCCC(=O)N1CCCC(Nc2ccccc2)C1 (stereo not given)	·	–	–	–	–	·
O=C(Cn1c(=O)c2sccc2n(CC(=O)Nc2ccc(Cl)cc2Cl)c1=O)NCCc1ccccc1	·	·	–	·	?	·
COc1ccc(C)cc1NC(=O)Cn1cnc2sc(C)c(S(=O)(=O)N3CCOCC3)c2c1=O	–	–	–	–	–	–
COc1cc(C(=O)Nc2nnc(CC(=O)NCc3ccccc3)s2)cc(OC)c1OC	–	–	–	–	–	?
Cc1ccc([N+](=O)[O-])cc1NC(=O)CCCOc1ccccc1	–	–	–	–	–	10.3µM
O=C1CC(/C=C/c2cccnc2)=Nc2ccccc2N1	?	?	16µM	–	13µM	?
